# Screening data deposited in PubChem by several laboratories.
# The list is not random: actives were taken first. Their share in the collection is about 27%.
# CYP2C9 act: activators of human CYP2C9 | recombinant CYP2C9, luciferin-H conversion, luminescence; active compounds read high; factor 1 = untreated enzyme, 0 = blocked | activation factor at 5 µM | 96,000 tested, 1.4% active | AID 1024;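 active means activation factor of 2 or more for CYP2C9 at a 5 µM dose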;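 further: 0 = sulfaphenazole-blocked wells and 1 = vehicle-only wells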
# EphB4 antag: antagonists of human EphB4-ephrin-B2 interaction | EphB4 LBD / TNYL-RAW-Alexa532 peptide, fluorescence polarization | inhibition, % at 7 µM | 97,000 tested, 0.15% active | AID 720;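 active means inhibition above the screen-wide mean inhibition plus 3 SD, cut at about 15% in these data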;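 further: 0% = DMSO wells and 100% = excess unlabeled TNYL-RAW peptide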
# CYP2C19 inh: inhibitors of human CYP2C19. P33261. AID 778. inhibition, % at 5 µM. CYP2C19 Supersomes, luciferin-H EGE luminescence, 30 min. 96,000 tested, 21% active;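 active means CYP2C19 inhibition above a set limit at 5 µM in the primary screen, cut at about 50% in these data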;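 further: plate controls were negative control wells for no effect and 2.5 mM tranylcypromine positive control for full effect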
# Target sequence (P33261 whole entry, looked up): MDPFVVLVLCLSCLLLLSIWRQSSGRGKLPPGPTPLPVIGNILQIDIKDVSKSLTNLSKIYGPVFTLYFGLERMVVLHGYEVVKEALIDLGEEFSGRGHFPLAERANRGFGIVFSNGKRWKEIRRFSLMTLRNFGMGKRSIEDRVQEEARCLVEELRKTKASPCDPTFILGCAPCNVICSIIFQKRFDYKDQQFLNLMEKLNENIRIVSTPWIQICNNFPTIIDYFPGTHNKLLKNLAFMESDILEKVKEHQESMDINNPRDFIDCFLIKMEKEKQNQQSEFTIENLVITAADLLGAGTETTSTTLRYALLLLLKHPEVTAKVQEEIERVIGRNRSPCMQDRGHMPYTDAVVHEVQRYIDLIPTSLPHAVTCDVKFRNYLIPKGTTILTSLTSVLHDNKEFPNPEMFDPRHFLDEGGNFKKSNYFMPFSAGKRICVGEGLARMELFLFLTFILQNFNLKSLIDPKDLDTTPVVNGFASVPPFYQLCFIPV
# CYP2C9 inh: inhibitors of human CYP2C9; P11712; CYP2C9 Supersomes, luciferin-H conversion, luminescence; inhibition, % at 5 µM; 96,000 tested, 20% active; AID 777;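 active means blocking of liver enzyme CYP2C9 beyond about 50% at 5 µM, limit read from the data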
# CYP2C19 activ: cytochrome P450 2C19 (human) activation; P33261; recombinant CYP2C19, luciferin-H EGE luminescence; active compounds read high; 0 = fully inhibited enzyme, 1 = untreated enzyme; activation factor at 5 µM; 96,000 tested, under 10 active;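 active means activation factor of at least 2 at 5 µM in the primary screen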;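 further: 0 = wells with 2.5 mM tranylcypromine and 1 = vehicle-only wells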
# An asterisk follows results filed as active; · = not tested or not shown.
SMILES,CYP2C9 act,EphB4 antag,CYP2C19 inh,CYP2C9 inh,CYP2C19 activ
COc1ccccc1NC(=O)CN1CCC(n2nnc3cc(F)ccc32)CC1,0.8,-1.6,96.6*,18.4,0
CCOC(=O)c1sc(NC(=O)CSc2nnnn2-c2ccccc2)nc1C,0.7,5.1,13.0,29.8,0.9
O=C(NCc1ccccc1)C(c1ccc(O)cc1)N(C(=O)Cn1nnc(-c2cccs2)n1)c1ccc2c(c1)OCCO2 (stereo not given),·,-0.8,·,·,·
COc1ccc(N(CC(=O)Nc2cccc(C)c2)S(=O)(=O)c2c(C)n[nH]c2C)cc1,0.2,3.8,95.2*,78.8*,0
COc1ccc(CC(=O)NC(C)c2nnc(SCc3nc4ccccc4c(=O)[nH]3)n2C)cc1 (stereo not given),0.9,-4.7,-1.5,10.8,1
O=C(CN1CCNCC1)Nc1ccc(Oc2ccccc2)cc1,0.9,5.5,7.3,5.0,0.9
O=C(Cc1ccc(Cl)cc1)Nc1ccc2oc(-c3ccncc3)nc2c1,0.9,-8.2,10.2,9.4,0.9
CCOc1ccc(NC(=O)CCCc2cc(-c3ccc(OCC)cc3)on2)cc1,1,8.2,1.1,0.9,1
COc1ccc(CCN(C(=O)C(F)(F)F)C(C(=O)NC2CCCC2)c2cccs2)cc1 (stereo not given),0.2,7.1,62.9*,77.1*,0.4
COc1ccc(C2CC(=O)N3CN(c4ccc(C)c(Cl)c4)CSC3=C2C#N)cc1 (stereo not given),0,-4.0,77.1*,97.6*,0.2
COc1ccccc1CNS(=O)(=O)c1cc(C)ccc1OC,1.6,4.8,90.0*,-61.1,0.1
O=C(CSc1nc2ccccc2s1)c1cc2ccccc2o1,1.3,-5.6,12.1,-25.7,0.9
Cc1cc(Cl)ccc1OCC(=O)Nc1ccccc1N1CCOCC1,0.1,-0.3,91.2*,94.5*,0.1
Cc1ccc(S(=O)(=O)Cn2nnnc2CN(Cc2ccco2)CC2CCCO2)cc1 (stereo not given),0.1,5.7,84.4*,91.2*,0.2
COc1ccccc1CNC(=O)c1c(N)n(CCCN2CCOCC2)c2nc3ccccc3nc12,0.7,-0.1,32.3,33.8,0.7
Cn1c(SCC(=O)N2CCN(c3ccccc3)CC2)nnc1-c1cc2ccccc2o1,0.9,-2.3,2.1,13.8,1
COc1ccc(C2=Nn3c(nnc3C3CCCCC3)SC2)cc1OC,0.3,2.3,64.0*,72.3*,0.4
Cc1cc(C)c2c(-n3cccc3)c(NC(=O)OC(C)C)sc2n1,0.6,4.2,13.2,37.2,0.9
O=C(CSc1nnc(SCc2ccc(Cl)cc2)s1)N1CCN(C(=O)c2ccco2)CC1,0.4,-10.4,5.5,55.1*,0.9
O=C(NCCCN1CCCC1=O)c1cccc(C(F)(F)F)c1,0.2,2.3,44.6,77.1*,0.6
CCN(CC)S(=O)(=O)c1ccc(NC(=O)CSc2nnc(-c3cccc(OC)c3)n2C)cc1,0.5,-11.4,23.0,51.9*,0.8
CCOc1ccc(N(CC(=O)NC(C)CC)S(=O)(=O)c2c(C)noc2C)cc1 (stereo not given),0.7,-4.1,63.9*,27.6,0.4
COc1ccc(-n2c(-c3cnccn3)n[nH]c2=S)cc1,1.1,6.1,-7.3,-6.6,1.1
COCCCn1c(SCC(=O)NCc2ccco2)nc2sc3c(c2c1=O)CCC3,0.7,0.5,27.5,26.2,0.7
Cc1nc2c(Br)c3nc(C(F)(F)F)[nH]c3c(Br)c2[nH]1,0.7,2.8,2.2,27.3,1
SMILES,CYP2C9 act,EphB4 antag,CYP2C19 inh,CYP2C9 inh,CYP2C19 activ
CCN(CC)CCNc1nc(-c2ccco2)c2c(c1C#N)CC(C)(C)OC2,0.9,3.5,12.6,13.9,0.9
c1ccc(-c2nc(-n3ccnc3)nc(-n3ccnc3)n2)cc1,0.5,·,55.9*,48.6,0.4
Cc1cc(/C=C2\SC(=Nc3ccccc3)NC2=O)c(C)n1-c1ccc(S(N)(=O)=O)cc1,0.4,3.0,18.9,59.9*,0.8
COc1ccc(S(=O)(=O)N(CC(=O)N/N=C/c2cccs2)c2ccc(C)cc2)cc1OC,0.5,2.8,99.2*,46.9,0
Clc1ccccc1-c1ccc(CN2CCN(c3ccccc3)CC2)o1,0.4,-1.5,74.3*,64.4*,0.3
c1ccc(SCc2nc3ccccc3[nH]2)nc1,0.5,-1.8,90.4*,47.5,0.1
S=C(Nc1ccc(Cl)cc1)N1CCN(C2CCCCC2)CC1,0.9,-8.6,10.4,10.6,0.9
O=C(NCc1ccc2c(c1)OCO2)C1COc2ccccc2O1 (stereo not given),·,1.5,·,·,·
CCOC(=O)CC1(c2ccccc2)CCOC(C)(C)C1 (stereo not given),0.7,-1.0,87.4*,34.0,0.1
Cc1ccc(-c2n[nH]c(=S)n2C)cc1,0.6,11.4,16.6,43.0,0.8
COC(=O)c1c(NC(=O)c2c(-c3ccccc3Cl)noc2C)sc2c1CCC2,0,-3.1,74.1*,98.4*,0.3
O=C(CSc1ccc2nnc(-c3ccccn3)n2n1)Nc1ccc2c(c1)OCCO2,0.3,1.2,27.4,65.5*,0.7
O=c1c2cccc3c(N4CCOCC4)ccc(c32)c2nc3ccccc3n12,0.8,·,14.6,18.0,0.9
CC(C)(C)NS(=O)(=O)c1ccc(OCC(=O)Nc2ccc3c(c2)OCCO3)cc1,0.5,·,37.5,47.0,0.6
COc1ccc(-n2nnnc2SCC(=O)c2cc3ccccc3o2)cc1,0.2,3.4,90.8*,76.3*,0.1
Cc1ccc(C2CC(c3ccccc3)n3ncnc3N2)cc1 (stereo not given),0.4,·,98.5*,64.8*,0
COc1ccccc1NC(=O)CSc1nnc(-c2ccc(C)cc2)o1,1,-1.1,-1.3,-0.8,1
COc1ccc(C(C)(C)C)cc1NC(=O)c1ccoc1C,0.6,5.2,62.3*,38.8,0.4
COc1ccc(N(C(C)=O)S(=O)(=O)c2cc(OC)ccc2OC)cc1,0.5,-1.8,27.9,50.5*,0.7
O=C(NCCc1ccccc1)NC1CCCCC1,0.8,-2.6,59.4*,16.1,0.4
CCC(=O)Nc1nc(=S)ss1,0,3.5,23.3,98.8*,0.8
CCn1c(CN2CCN(c3ccc(Cl)cc3)CC2)nc2ccccc21,·,-7.5,·,·,·
CCOC(=O)CSc1nnc(Cc2ccccc2)n1Cc1ccco1,1,-7.4,5.4,-1.5,0.9
COc1ccc(/C=N/n2cnnc2)cc1COc1ccccn1,1,-4.0,2.8,0.9,1
CCOc1ccccc1NS(=O)(=O)N(C)C,1.7,0.0,-13.1,-71.5,1.1
